Experimental data published in PubChem BioAssay (EPA / NIEHS).
Activity calls are given as the source filed them. The calls were made as follows: active = hit-call score of the fitted dose curve at least 0.9, where 1 is the maximum; inactive = score below 0.9.

Assay: ATG_BRE_CIS: Attagene CIS-FACTORIAL HepG2 Assay for human Bone Morphogenetic Protein (BMP) Response Element (BRE) (AID 2282933)
Conditions: HepG2 BMP response element reporter, Attagene transcription factor profiling; actives raise or lower the signal
Procedure: ATG_CIS is a cell-based, multiplexed-readout assay that uses HepG2, a human liver cell line, with measurements taken at 24 hours after chemical dosing in a 24-well plate.ATG_BRE_CIS is one of 52 assay component(s) measured or calculated from the ATG_CIS assay. It is designed to make measurements of mRNA induction, a form of inducible reporter, as detected with fluorescence intensity signals by Reverse transcription polymerase chain reaction (RT-PCR) and Capillary electrophoresis technology.Data from the assay component ATG_BRE_CIS was analyzed into 1 assay endpoint. This assay endpoint, ATG_BRE_CIS, was analyzed with bidirectional fitting relative to DMSO as the negative control and baseline of activity. Using a type of inducible reporter, measures of mRNA for gain or loss-of-signal activity can be used to understand the reporter gene at the transcription factor-level as they relate to the gene SMAD1. Furthermore, this assay endpoint can be referred to as a primary readout, because this assay has produced multiple assay endpoints where this one serves a reporter gene function. To generalize the intended target to other relatable targets, this assay endpoint is annotated to the dna binding intended target family, where the subfamily is Smad protein.
Human liver HepG2 cells are transiently transfected with multiple reporter transcription units (MRTUs) in 6-well plates using FuGene 6 reagent (Roche; 3 ml FuGene/1 mg DNA). The MRTU constructs are regulated by a cis-regulating element (promoter). […] A major difference between the CIS and TRANS system is that in CIS activities of endogenous TFs are measured, whereas the TRANS assay evaluates changes in activities of exogenous, chimeric NR-Gal4 proteins. […] At the end of 24 hour incubation, total RNA was isolated using TriZol reagent (Invitrogen). The isolated RNA is then reverse-transcribed using oligo(dT) primer and Mo-MLV reverse transcriptase (Invitrogen) with DNAse I (Ambion) treatment for 30 min. The one-tenth of the produced cDNA was amplified by PCR using Taq DNA polymerase (Invitrogen) and two reporter sequence-specific primers. The PCR products were fluorescently labeled by primer extension with 6-arboxyfluorescein (6-FAM) 5'-labeled reporter sequence-specific primer (2 min at 95 C, 20 s at 68 C and 10 min at 72 C) and these products were digested with 5U of HpaI (New England Biolabs) for 2h at 37 C. The fragments were purified using Qiaquick PCR columns (Qiagen), analyzed on an ABI 3130xL genetic analyzer (Applied Biosystems) with peak positions identified by using a set of X-rhodamine (ROX)-labeled MapMarker1000 molecular weight standards (BioVentures). The raw capillary electrophoresis data was processed using Attagraph software (Attagene).

outcome, inactive:
CCCCCCCCCCCCCC(=O)O
CC(C)c1cccc(O)c1
Cc1ccc2n[nH]nc2c1
CCCCCCCCCOC(C)=O
CC1=CCC(O)(C(C)C)CC1 (stereo not given)
Cc1ccc2ccccc2n1
COC(C)CCO (stereo not given)
CC(=O)C(C)=O
NC(=O)c1ccccc1Cl
CCC(O)CO (stereo not given)
C=CC(C)(C)O
Cc1ccc(C=O)cc1
C/C=C(\C)C(=O)OCc1ccccc1
COC(=O)OC
CC(=O)c1c(C)cc(C(C)(C)C)cc1C
S=C(S)NCCNC(=S)S
O=C(O)C[C@H](O)C[C@H](O)/C=C/c1c(C2CC2)nc2ccccc2c1-c1ccc(F)cc1
OCCN1CCNCC1
c1ccc2[nH]ccc2c1
CC1(C)[C@@H]2CC[C@@]1(C)[C@H](O)C2
CC(C)=CCO
CN(C)C(=N)N=C(N)N
O=Nc1ccc(Nc2ccccc2)cc1
Nc1ccc(F)c([N+](=O)[O-])c1
Cc1ncc([N+](=O)[O-])n1C
Nc1cc(N)cc(C(=O)O)c1
C=CC(=O)NCOCC(C)C
CC(=O)[C@H]1CC[C@H]2[C@@H]3CC=C4C[C@@H](O)CC[C@]4(C)[C@H]3CC[C@]12C
O=C[C@@H](O)[C@H](O)[C@H](O)CO
CC(CCO)CCCC(C)(C)O (stereo not given)
O=S(=O)(O)NC1CCCCC1
CC(C)C[C@H]1C(=O)N2CCC[C@H]2[C@]2(O)O[C@](NC(=O)[C@@H]3C=C4c5cccc6[nH]c(Br)c(c56)C[C@H]4N(C)C3)(C(C)C)C(=O)N12
CCOC(=S)SSC(=S)OCC
C=C(C)[C@@H]1CC[C@@H](C)C[C@@H]1O

AC50, active:
O=C(Nc1ccccc1)c1cc([N+](=O)[O-])ccc1Cl 49.9 µM
Nc1nc2ccc([N+](=O)[O-])cc2s1 100 µM
CCn1c2ccccc2c2cc(N)ccc21 100 µM
C=C(C)[C@@H]1CCC2=CC(=O)C[C@@H](C)[C@]2(C)C1 116 µM
C=C(C)C(=O)Nc1ccc(Cl)c(Cl)c1 79.9 µM
O=C1CCCCCCCCCCOCCCCO1 100 µM
